Results: ChEMBL document CHEMBL3988442, “University of Dundee, Small-Polar-MMV Screening Library” (2021)
For some of these results: Potency and affinity values are given separately.

Experiments:
Set-up in all cases: scale not given: direction of the effect not stated beside the values
[1] = target: Protein translocase subunit SecA (Escherichia coli (strain K12)) (UniProt P10408); experiment: Assay to Identify E. coli SecA ATPase Inhibitors; format: functional; conditions: 30 µM
[2] = target: T1, Ubiquitin-activating enzyme e1, putative (Leishmania donovani (strain BPK282A1)) (UniProt E9BSI1); experiment: Leishmania donovani Ubiquitin Activating Enzyme (LdE1); format: functional; conditions: 30 µM
T1 sequence (whole entry): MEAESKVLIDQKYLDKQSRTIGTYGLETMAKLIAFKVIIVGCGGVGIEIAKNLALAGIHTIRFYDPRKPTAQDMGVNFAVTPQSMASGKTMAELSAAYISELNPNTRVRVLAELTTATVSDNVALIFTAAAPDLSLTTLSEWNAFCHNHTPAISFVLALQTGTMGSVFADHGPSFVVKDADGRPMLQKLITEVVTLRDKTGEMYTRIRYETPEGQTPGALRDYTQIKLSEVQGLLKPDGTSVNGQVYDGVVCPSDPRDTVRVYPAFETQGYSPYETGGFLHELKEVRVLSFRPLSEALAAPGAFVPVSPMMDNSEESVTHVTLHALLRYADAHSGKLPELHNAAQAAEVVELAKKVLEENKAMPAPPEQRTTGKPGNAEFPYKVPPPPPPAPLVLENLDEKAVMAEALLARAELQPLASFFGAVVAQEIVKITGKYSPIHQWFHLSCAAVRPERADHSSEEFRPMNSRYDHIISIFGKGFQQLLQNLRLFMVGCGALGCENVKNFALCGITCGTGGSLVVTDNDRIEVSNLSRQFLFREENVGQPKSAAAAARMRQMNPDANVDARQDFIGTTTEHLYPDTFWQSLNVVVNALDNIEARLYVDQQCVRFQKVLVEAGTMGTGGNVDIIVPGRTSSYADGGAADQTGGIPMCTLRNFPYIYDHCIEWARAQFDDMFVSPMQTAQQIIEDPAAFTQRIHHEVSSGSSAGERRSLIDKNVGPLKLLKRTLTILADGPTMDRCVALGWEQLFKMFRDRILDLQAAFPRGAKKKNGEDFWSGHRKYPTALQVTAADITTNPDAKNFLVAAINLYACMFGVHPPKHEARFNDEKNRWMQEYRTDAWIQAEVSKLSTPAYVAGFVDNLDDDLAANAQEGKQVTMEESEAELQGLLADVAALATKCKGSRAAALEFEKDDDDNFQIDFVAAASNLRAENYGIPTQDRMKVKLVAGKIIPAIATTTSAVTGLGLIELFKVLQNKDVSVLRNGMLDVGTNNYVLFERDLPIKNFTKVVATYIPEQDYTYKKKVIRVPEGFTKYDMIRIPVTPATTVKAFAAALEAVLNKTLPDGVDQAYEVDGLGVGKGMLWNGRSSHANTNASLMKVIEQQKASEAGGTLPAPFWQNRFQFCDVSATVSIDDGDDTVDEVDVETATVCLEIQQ

[3] = target: AMP-activated protein kinase, AMPK (Homo sapiens) (UniProt P54646+O43741+P54619+Q9UGJ0+Q9Y478+Q13131+Q9UGI9); experiment: AMP-dependent Kinase enzyme assay. An in vitro enzyme assay that detects ADP turnover that is directly proportional to AMPK activity. This uses naive AMPK that is activated during the assay with MK-8722; format: functional; conditions: 30 µM
[4] = target: Sialic acid-binding Ig-like lectin 9 (Homo sapiens) (UniProt Q9Y336); experiment: Hs-Siglec9 ALPHAscreen SOP 20170721; conditions: 10 µM
Sequence of Sialic acid-binding Ig-like lectin 9 (Homo sapiens) (Q9Y336 whole entry): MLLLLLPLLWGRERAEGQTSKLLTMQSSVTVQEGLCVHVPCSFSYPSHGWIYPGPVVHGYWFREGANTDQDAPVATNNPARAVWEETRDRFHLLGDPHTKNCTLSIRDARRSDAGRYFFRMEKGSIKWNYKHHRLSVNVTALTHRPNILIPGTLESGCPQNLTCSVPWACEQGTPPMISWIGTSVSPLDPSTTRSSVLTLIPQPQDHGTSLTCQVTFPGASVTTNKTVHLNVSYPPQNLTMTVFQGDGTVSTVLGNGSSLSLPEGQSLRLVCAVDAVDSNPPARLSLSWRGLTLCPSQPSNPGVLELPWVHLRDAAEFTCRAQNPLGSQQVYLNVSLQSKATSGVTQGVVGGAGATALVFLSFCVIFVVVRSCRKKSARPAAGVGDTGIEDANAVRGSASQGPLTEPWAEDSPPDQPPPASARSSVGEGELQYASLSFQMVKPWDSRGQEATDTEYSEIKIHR

Trypanosoma cruzi = experiment: Trypanosoma cruzi phosphomannomutase and mannose-1-phosphate guanylyltransferase assay; format: functional; conditions: 10 µM
[5] = target: T2, Arginase-2, mitochondrial (Homo sapiens) (UniProt P78540); experiment: in vitro enzyme assay to detect the production of urea directly proportional to the activity of Arginase II; format: functional; conditions: 33.3 µM; further: in the data most compounds retested in dose-response had high values
T2 sequence (whole entry): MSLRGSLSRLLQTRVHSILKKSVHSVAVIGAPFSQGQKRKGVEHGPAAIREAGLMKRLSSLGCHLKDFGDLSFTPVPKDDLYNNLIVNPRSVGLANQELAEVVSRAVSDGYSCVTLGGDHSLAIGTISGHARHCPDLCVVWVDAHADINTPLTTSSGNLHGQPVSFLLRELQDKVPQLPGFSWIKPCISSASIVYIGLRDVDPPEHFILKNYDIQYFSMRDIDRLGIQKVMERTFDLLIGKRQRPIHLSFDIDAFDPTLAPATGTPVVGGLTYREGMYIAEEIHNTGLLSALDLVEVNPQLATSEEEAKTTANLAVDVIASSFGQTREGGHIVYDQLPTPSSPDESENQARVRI

[6] = target: T3, Proteasome subunit beta (Trypanosoma cruzi) (UniProt O96673); experiment: Trypanosoma cruzi proteasome chymotrypsin-like activity (TcProtChymo) assay.; further: in the data most compounds retested in dose-response had high values; format: functional; conditions: 9.37 µM
T3 sequence (whole entry): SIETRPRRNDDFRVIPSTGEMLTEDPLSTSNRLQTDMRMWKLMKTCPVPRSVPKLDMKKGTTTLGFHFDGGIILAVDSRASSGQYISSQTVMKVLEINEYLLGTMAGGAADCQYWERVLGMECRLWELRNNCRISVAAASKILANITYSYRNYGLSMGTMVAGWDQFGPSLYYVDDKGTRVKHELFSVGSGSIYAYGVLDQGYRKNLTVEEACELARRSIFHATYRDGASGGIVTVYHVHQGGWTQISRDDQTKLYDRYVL

Homo sapiens = species: Homo sapiens; experiment: To identify inhibition of the IFN signalling (Jak-Stat) pathway via expression of an eGFP reporter gene under the control of an IFN-stimulated response element (ISRE) containing MxA promoter.; format: functional; conditions: 30 µM
[7] = target: T4, Tyrosyl-tRNA synthetase, putative (Trypanosoma cruzi (strain CL Brener)) (UniProt Q4DSP6); experiment: Trypanosoma cruzi tyrosyl tRNA synthetase (TcYRS) _High Tyrosine SOP; format: functional; conditions: 30 µM; further: in the data most compounds retested in dose-response had high values
T4 sequence (whole entry): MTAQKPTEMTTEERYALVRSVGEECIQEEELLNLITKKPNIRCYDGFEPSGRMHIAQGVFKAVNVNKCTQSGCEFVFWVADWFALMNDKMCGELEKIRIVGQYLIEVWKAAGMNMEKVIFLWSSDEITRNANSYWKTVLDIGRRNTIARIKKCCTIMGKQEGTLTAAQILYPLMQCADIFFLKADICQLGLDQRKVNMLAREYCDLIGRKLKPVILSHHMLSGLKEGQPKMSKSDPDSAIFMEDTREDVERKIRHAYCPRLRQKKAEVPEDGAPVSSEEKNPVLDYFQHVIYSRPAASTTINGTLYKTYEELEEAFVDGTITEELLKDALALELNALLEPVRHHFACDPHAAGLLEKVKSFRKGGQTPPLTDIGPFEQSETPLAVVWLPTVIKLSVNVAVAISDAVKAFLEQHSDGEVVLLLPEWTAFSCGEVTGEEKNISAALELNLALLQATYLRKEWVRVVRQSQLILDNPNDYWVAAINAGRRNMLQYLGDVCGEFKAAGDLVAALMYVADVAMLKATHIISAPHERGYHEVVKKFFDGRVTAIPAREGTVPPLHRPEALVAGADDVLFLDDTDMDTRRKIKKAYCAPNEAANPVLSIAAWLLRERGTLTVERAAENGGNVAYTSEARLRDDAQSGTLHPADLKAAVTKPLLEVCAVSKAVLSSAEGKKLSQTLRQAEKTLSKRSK

[8] = target: T4, Tyrosyl-tRNA synthetase, putative (Trypanosoma cruzi (strain CL Brener)); experiment: Trypanosoma cruzi tyrosyl tRNA synthetase (TcYRS) SOP; format: functional; conditions: 30 µM
[9] = target: Chromo domain-containing protein 1 (Saccharomyces cerevisiae (strain ATCC 204508 / S288c) (Baker's yeast)) (UniProt P32657); experiment: ScCHD-1 Enzyme Inhibition Assay; format: functional; conditions: 30 µM; further: in the data most compounds retested in dose-response had high values
Sequence of Chromo domain-containing protein 1 (Saccharomyces cerevisiae (strain ATCC 204508 / S288c) (Baker's yeast)) (P32657 whole entry, the tested form may be a part): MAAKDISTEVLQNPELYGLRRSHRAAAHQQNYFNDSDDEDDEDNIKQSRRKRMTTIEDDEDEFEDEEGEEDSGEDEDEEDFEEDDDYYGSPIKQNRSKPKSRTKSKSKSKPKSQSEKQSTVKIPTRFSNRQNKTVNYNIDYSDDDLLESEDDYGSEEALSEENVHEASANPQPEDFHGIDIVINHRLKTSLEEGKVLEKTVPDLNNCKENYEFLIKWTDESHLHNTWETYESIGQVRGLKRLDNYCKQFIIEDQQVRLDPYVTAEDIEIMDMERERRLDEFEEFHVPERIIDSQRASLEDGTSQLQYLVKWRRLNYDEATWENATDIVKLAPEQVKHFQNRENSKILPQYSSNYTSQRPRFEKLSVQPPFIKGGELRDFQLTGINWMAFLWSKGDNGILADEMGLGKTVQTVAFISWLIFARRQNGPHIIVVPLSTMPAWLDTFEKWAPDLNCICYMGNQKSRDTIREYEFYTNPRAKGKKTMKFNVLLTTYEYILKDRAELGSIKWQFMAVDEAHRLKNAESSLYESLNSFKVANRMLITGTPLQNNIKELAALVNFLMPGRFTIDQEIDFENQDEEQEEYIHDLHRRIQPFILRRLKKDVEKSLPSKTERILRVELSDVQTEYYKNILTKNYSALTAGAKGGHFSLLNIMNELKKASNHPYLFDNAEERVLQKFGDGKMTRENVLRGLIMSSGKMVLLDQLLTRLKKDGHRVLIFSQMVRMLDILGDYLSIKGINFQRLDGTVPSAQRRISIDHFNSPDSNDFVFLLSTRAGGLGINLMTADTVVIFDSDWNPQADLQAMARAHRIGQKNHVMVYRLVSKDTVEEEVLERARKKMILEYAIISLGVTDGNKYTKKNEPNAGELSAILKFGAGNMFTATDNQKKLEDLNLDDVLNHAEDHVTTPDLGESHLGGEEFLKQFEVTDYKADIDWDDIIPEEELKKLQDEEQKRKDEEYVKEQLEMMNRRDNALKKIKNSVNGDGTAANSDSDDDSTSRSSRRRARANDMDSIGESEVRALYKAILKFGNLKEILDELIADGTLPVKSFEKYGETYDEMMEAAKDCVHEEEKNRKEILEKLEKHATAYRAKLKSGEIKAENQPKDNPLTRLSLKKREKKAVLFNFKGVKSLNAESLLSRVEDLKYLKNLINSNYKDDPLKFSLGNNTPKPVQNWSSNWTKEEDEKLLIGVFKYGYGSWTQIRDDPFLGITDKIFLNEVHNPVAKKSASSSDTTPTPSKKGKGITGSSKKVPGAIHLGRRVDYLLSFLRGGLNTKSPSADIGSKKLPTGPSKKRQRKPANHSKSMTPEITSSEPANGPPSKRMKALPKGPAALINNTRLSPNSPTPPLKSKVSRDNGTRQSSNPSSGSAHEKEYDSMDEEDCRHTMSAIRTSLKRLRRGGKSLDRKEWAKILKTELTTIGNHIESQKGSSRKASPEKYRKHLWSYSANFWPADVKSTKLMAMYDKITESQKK

Sequence of Protein translocase subunit SecA (Escherichia coli (strain K12)) (P10408 whole entry): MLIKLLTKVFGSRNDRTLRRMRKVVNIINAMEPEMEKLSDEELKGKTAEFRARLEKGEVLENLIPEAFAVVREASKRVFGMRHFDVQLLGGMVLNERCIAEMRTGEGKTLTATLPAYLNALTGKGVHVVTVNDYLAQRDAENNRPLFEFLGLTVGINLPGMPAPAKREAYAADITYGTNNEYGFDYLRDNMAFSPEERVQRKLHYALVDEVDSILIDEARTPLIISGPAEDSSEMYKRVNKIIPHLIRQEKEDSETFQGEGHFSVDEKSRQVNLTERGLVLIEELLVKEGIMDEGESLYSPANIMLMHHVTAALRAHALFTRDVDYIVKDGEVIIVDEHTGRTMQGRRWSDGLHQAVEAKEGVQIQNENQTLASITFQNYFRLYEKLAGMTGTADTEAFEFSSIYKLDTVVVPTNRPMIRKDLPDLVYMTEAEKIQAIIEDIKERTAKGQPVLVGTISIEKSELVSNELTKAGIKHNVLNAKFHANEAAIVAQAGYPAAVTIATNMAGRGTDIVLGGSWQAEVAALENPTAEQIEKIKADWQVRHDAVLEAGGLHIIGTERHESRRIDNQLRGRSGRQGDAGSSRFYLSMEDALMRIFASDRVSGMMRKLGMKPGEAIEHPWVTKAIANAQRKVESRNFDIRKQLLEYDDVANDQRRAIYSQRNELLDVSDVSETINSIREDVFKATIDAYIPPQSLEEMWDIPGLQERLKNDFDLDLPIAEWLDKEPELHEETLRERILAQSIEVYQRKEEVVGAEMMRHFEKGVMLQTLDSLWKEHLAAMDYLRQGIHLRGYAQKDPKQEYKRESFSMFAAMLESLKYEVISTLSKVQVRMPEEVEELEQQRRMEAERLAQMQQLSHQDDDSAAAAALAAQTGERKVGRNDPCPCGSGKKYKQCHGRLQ

Compound	Percent Effect [1] [%]	Percent Effect [2] [%]	Percent Effect [3] [%]	Percent Effect [4] [%]	Percent Effect (Trypanosoma cruzi) [%]	Percent Effect [5] [%]	Percent Effect [6] [%]	Percent Effect (Homo sapiens) [%]	Percent Effect [7] [%]	Percent Effect [8] [%]	Percent Effect [9] [%]
CCn1cc(CN2CCCN(C(=O)c3ccn(C)c(=O)c3)CC2)cn1	-0.55	20.8	-9.71	-17.4	4.02	-0.632	10.9	11.6	10.5	23.5	-18.6
COc1cccc(COCC(O)CN2CC(n3cccn3)C2)c1 (stereo not given)	0.892	21.1	5.98	1.34	6.58	-0.383	10.4	-16.2	7.35	19.5	-12.6
O=C(CSc1ccncc1)N1C[C@H]2CC[C@@H]1CN(Cc1cccnc1)C2	-4.31	16.4	10.6	8.46	7.05	2.27	6.74	9.78	5.38	15	-4
Cn1ncc2c(NCCC34CCCN3CCC4)nc(C3CCCC3)nc21	-5.81	5.48	0.214	3.33	0.979	4.09	5.68	-18.5	6.45	12.5	-5.71
Cc1ccc(F)c(C(=O)N2CCN(S(C)(=O)=O)[C@@H](C)C2)c1	-1.54	2.74	5.45	3.05	6.86	-1.82	8.7	8.46	-2.15	5	-2.13
CCn1nnc2cc(C(=O)N3CCCC3Cn3cc(C)cn3)ccc21 (stereo not given)	-1.32	-5.06	-2.65	3.15	3.31	2.28	0.737	9.94	0.493	1.27	0.343
CCC(C)(NCC(=O)Nc1nc(C)cs1)c1nc(C)cs1 (stereo not given)	0.0522	10.8	-10.8	-1.43	-3.62	-2.73	7.47	21	7.53	13.6	-3.58
CCc1cnc2c(c1Nc1ccc(OC)cc1)c(=O)n(C)c(=O)n2C	-1.52	18.2	0.437	-14.7	2.66	-41.9	8.88	11.4	4.23	8.97	-11.2
CCc1nnc2n1CCN(C(=O)CN(C)Cc1ccccc1)C2	-2.83	7.89	-9.27	7.43	5.88	2.16	4.32	-5.24	4.43	18.5	-4.71
CNS(=O)(=O)c1cccc(CNc2nccc(C(F)(F)F)n2)c1	-0.353	16.2	14.6	-2.3	5.19	-1.6	15.1	46.9	-0.493	16.1	-15.9
CCN1CCC(NC(=O)CN2CCCCC2Cn2cc(C)cn2)CC1 (stereo not given)	3.6	21.5	4.67	-0.101	-4.21	-11.4	15.3	14.9	1.04	-22.8	-23.6
O=C(NCc1ccccn1)Nc1cc(C(F)(F)F)c[nH]c1=O	-6.27	5.41	-7.01	23.6	4.74	4.25	4.67	2.58	3.96	18.3	-8.44
Cc1ccc(CN2CCCC23CCN(S(=O)(=O)c2ccccc2)C3)o1 (stereo not given)	-3.52	8.11	0.79	-6.47	2.25	1.59	18.6	6.15	9.73	17.9	2.48
CCc1ccc(C(=O)N2CCN(CCS(C)(=O)=O)CC2)o1	-3.79	-5.26	3.96	8.99	-0.752	0.383	4.18	10.7	5.39	7.32	0.21
CC1c2ncc(Cn3cncn3)n2CCN1C(=O)C1CCOCC1 (stereo not given)	-4.07	10.7	-5.52	0.0625	4.83	-56.5	5.13	-14.3	3.12	7.5	-6.18
CCCS(=O)(=O)N1CCC(NC(=O)c2cc(C)c(CC)s2)CC1	-1.6	2.67	-3.07	10.4	5.94	-2.08	7.15	13.4	6.01	18.5	1.12
O=C1CCCN1CC1CN(C(=O)CC2CCCC2)Cc2nccn2C1 (stereo not given)	-4.26	7.79	4.17	6.88	-1.08	0.645	11.7	-6.04	4.23	11.5	-9.36
CN(CCO)Cc1nnc(C2CCN(C(=O)C(C)(C)C)CC2)n1C	-2.6	5.33	1.76	-1.99	-7.69	6.25	16.6	2.97	0.546	3.7	-6
O=C(NCCN1CCC(c2cccs2)CC1)c1ccccc1C(F)(F)F	-3.22	8.22	0.699	8.89	5.09	17.7	17.2	3.57	5.38	12.5	-4.65
O=C(Nc1cc(F)ccc1OCC1CCCO1)c1ccc(O)nc1 (stereo not given)	-4.33	7.79	8.03	-2.88	8.91	-14.5	11.4	-5.06	3.81	14.1	-22.2
